Screening results deposited in PubChem by National Center for Advancing Translational Sciences (NCATS).
Shiga toxin inh – A qHTS for Small Molecule Inhibitors of Shiga Toxin; Vero cells, Shiga toxin protein synthesis inhibition reporter; inhibition, % at 38.7 µM; 290,000 tested, 9.2% active; in the data active means inhibition mostly above about 28%, no sharp cut-off; inactive means mostly below about 43%
HCMV inh – qHTS Assay for inhibitors of the human cytomegalovirus (HCMV); HFF cells, HCMV-luciferase reporter, 72 h; stronger effect = lower value; activity change, negative = inhibition, % at 57.5 µM; 410,000 tested, 4.5% active; in the data active means activity change below about -60%; inconclusive means no clear call, values can overlap the other calls; inactive means above about -39%
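HFF cells seeded 16 h at 37C, treated with compounds, infected with luciferase-reporter HCMV at MOI 1 PFU/cell; luciferase read at 72 h post infection, normalized to buffer-only and Salinomycin controls.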
Pf growth 48h – Primary qHTS for delayed death inhibitors of the malarial parasite plastid, 48 hour incubation. P. falciparum luciferase growth in erythrocytes, 48 h. Potency, µM (top dose mostly 28.7 µM), hits mostly inhibitors. 310,000 tested, 5.9% active
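Growth was read as firefly luciferase luminescence after a 48 h, 37 C, 5% CO2 exposure of compounds to reporter-bearing P. falciparum cultures (0.1% parasitemia, 2% hematocrit final) in Albumax-supplemented RPMI 1640.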
HCV inhibitor – qHTS Assay for Inhibitors of Hepatitis C Virus (HCV); 340,000 tested, 3.4% active; Huh7.5.1 HCVcc-Cre infection, luciferase reporter, 44 h; Potency, µM (highest dose often 41.8 µM), actives largely listed as inhibitors
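Infectious HCVcc-Cre (~0.5 moi) was added to cells just after compound, with cells seeded 4 h earlier at 1,000 per well. Luciferase activity after 44 h culture reported infection; substrate was incubated 15 min at room temperature before reading.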
Pf growth 96h – Primary qHTS for delayed death inhibitors of the malarial parasite plastid, 96 hour incubation | P. falciparum luciferase reporter growth, 96 h | Potency, µM (doses to about 28.7 µM), actives largely listed as inhibitors | 320,000 tested, 6.9% active | AID 504834, 2011
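Erythrocytes infected with luciferase-expressing P. falciparum were dispensed at 2% hematocrit and 0.05% parasitemia (final), then incubated with compounds 96 hours at 37 C in 5% CO2. Luminescence after detection reagent addition reported growth.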
Cycloheximide cs – Cycloheximide Counterscreen for Small Molecule Inhibitors of Shiga Toxin; cell reporter, cycloheximide protein synthesis inhibition counterscreen; max response, %; 300,000 tested, 12% active; AID 2314, 2010; in the data active means max response mostly above about 13%, no sharp cut-off; inactive means mostly below about 14%; further: read at 38.3 µM for the half of the compounds with a filed dose
Large screens that a line does not name were inactive. The list is not random: actives were taken first. Their share in the collection is about 21%. Unless noted, the call rests on the fitted dose curve; in most records, active means well fitted inhibition curve with a large enough effect; inconclusive means small, poorly fitted or top-dose-only effect, or another doubt; inactive means no such curve, though single readings can be large or run the other way.

O=C(Nc1ccc(Cl)cc1F)c1cccc2ccccc12	Shiga toxin inh 34, Pf growth 96h inconclusive, Cycloheximide cs 27
CCOC(=O)CN(C(=O)CN1CCC(n2nnc3cc(C)ccc32)CC1)c1ccccc1	Pf growth 96h 5.22µM (no result: Pf growth 48h)
COc1ccc(NC(=O)Nc2cc(C(=O)NCc3ccc(C)cc3)ccc2N2CCCC2)cc1	none (no result: Shiga toxin inh, Pf growth 48h, HCV inhibitor, Pf growth 96h, Cycloheximide cs)
CSc1nnc(Cn2c(=O)sc3ccccc32)n1CCc1ccccc1	Pf growth 96h 13.1µM (no result: Pf growth 48h)
CN(C)C(CNC(=S)Nc1ccccc1Cl)c1cccnc1 (centres undefined)	none
O=C(Nc1ccc2c(c1)OCO2)c1noc2c1CCCCC2	Shiga toxin inh 101, Cycloheximide cs 38
CCOc1cccc(C2c3[nH]c4ccccc4c3CCN2C(=O)Cc2cccc(OCC)c2OCC)c1 (centres undefined)	none (no result: Shiga toxin inh, Pf growth 48h, HCV inhibitor, Pf growth 96h, Cycloheximide cs)
COc1cccc(NC(=S)Nc2cccc3ccccc23)c1	Shiga toxin inh 110, Cycloheximide cs 85
CCN(Cc1nc2cc(Cl)ccc2c(=O)[nH]1)C(=O)c1nn(C)c(=O)c2ccccc12	Pf growth 48h 8.3µM, Pf growth 96h inconclusive (no result: Shiga toxin inh, Cycloheximide cs)
Cc1cccc(NC(=O)CN2CCN(C(=O)c3c(C)nn(Cc4ccccc4)c3C)CC2)c1C	none (no result: Shiga toxin inh, Cycloheximide cs)
C#Cc1ccc(-n2nc3ccccc3c2OC)cc1	none (no result: Shiga toxin inh, Pf growth 48h, HCV inhibitor, Pf growth 96h, Cycloheximide cs)
CC1CC=CC2C1C(=O)N(Cc1ccccc1)C2c1ccc(Br)cc1F (centres undefined)	none (no result: HCMV inh, Pf growth 48h, HCV inhibitor, Pf growth 96h)
Cc1oc(C(=O)O)cc1CSCc1ccoc1C(=O)O	Pf growth 96h inconclusive
Cc1ccc(C(=O)Nc2nc3n(n2)C(c2ccc(F)cc2)C=C(c2ccccc2)N3)cc1 (centres undefined)	none (no result: Shiga toxin inh, Pf growth 48h, HCV inhibitor, Pf growth 96h, Cycloheximide cs)
COc1cc(-c2cccc([C@H]3[C@@H]4C=CC[C@@H](C)[C@@H]4C(=O)N3Cc3ccccc3)c2)cc(OC)c1OC	HCV inhibitor 10µM (no result: Pf growth 48h, Pf growth 96h)
CN(CC(=O)Nc1ccc2c(c1)CCC2)CC(=O)Nc1ccccc1Br	none
Cc1ccc(NCC(=O)N=Nc2c(O)n(C)c3ccccc23)cc1	Shiga toxin inh 56, Cycloheximide cs 15
O=C1CC(c2ccco2)CC2=C1C(c1ccccc1)n1nc(C(F)(F)F)nc1N2 (centres undefined)	Pf growth 48h 9.3µM (no result: Pf growth 96h)
COc1ccc(C(=O)Cn2ccsc2=NC(C)=O)cc1	none
COc1ccc([N+](=O)[O-])cc1NC(=O)CSCc1ccc(Br)cc1	HCV inhibitor inconclusive
CC1=C(C(=O)N2CCOCC2)CC(CC(=O)NC2CC2)C(=O)N1Cc1ccc(F)cc1 (centres undefined)	none (no result: Shiga toxin inh, Pf growth 48h, HCV inhibitor, Pf growth 96h, Cycloheximide cs)
CCOC(=O)C1CCN(C(=O)CCc2c(C)nc3ncnn3c2C)CC1	Pf growth 96h 15µM (no result: Pf growth 48h)
Cc1ccc(N2CC(C(=O)Nc3ccc(N(C)C)cc3)CC2=O)cc1C (centres undefined)	HCV inhibitor inconclusive, Pf growth 96h 8.28µM
CCOC(=O)c1ccccc1OCc1cc(/C=N/NC(=O)c2cccnc2)ccc1OC	none
N#Cc1ccc2c(c1)NC(=O)C1CCCN21 (centres undefined)	Pf growth 48h inconclusive, HCV inhibitor inconclusive
Nc1nccnc1C(=O)N/N=C/c1ccco1	Shiga toxin inh 93, Cycloheximide cs 63
CCCCn1cnc2cc(NCc3ccc(OCC)cc3)ccc21	none (no result: Shiga toxin inh, Pf growth 48h, HCV inhibitor, Pf growth 96h, Cycloheximide cs)
O=C(NCC(c1ccco1)N1CCN(c2ccccc2F)CC1)c1cccs1 (centres undefined)	Pf growth 48h inconclusive, Pf growth 96h inconclusive (no result: Shiga toxin inh, HCMV inh, Cycloheximide cs)
CC(C)C(=O)Nc1ncc(Cc2ccc(Cl)cc2)s1	none
CCOc1ccccc1N1CCN(c2ncnc3scc(-c4ccc(OC)cc4)c23)CC1	HCMV inh -60, Pf growth 48h 5.9µM, HCV inhibitor inconclusive, Pf growth 96h inconclusive
Cc1ccc(SCC(=O)O/N=C(\N)c2cccnc2)cc1	Cycloheximide cs 17.4 (no result: HCMV inh)
O=C(CSc1nnnn1Cc1ccccc1)Nc1ccc2c(c1)OCO2	Shiga toxin inh 33, Cycloheximide cs 13 (no result: Pf growth 96h)
Cc1cc(Br)ccc1OCCCCNCCO	Pf growth 48h inconclusive, HCV inhibitor 10µM, Pf growth 96h 10.4µM
N=C1CCCN1CC(=O)c1ccc(Br)cc1	Shiga toxin inh active, Cycloheximide cs 46
